Source: PubChem BioAssay AID602340 (Broad Institute, 2012)
Out of some 330,000 compounds screened, about 2,600 (0.79%) were called active. This is one part of a sample in which actives are shown more often than they occur. Unmarked numbers belong to inactive results.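 The calls were made as follows: active = mean ATP rescue above about 67%, or every replicate alone reaching that limit (limit read from the data, passing the limit was not always enough); inconclusive = no clear call, values can overlap the other calls; inactive = mean under the limit and some replicate under it.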

test: protection of differentiated C2C12 cells from simvastatin – single point, plate reader, primary screen (AID 602340); settings: C2C12 myotubes + simvastatin, ATP luminescence, 48 h; at 7.49 µM; hits give high values; scaled: DMSO 0, geranylgeraniol control 100;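 also: myotubes were challenged with 10 µM simvastatin during compound exposure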

SMILES | rescue of ATP level
CC(C)COC(=O)C1C2C=CC3(CN(C(C)c4ccc(Br)cc4)C(=O)C13)O2 (stereo not drawn) | 4.94%
Cc1nn(C)c(Oc2ccccc2)c1CCNS(=O)(=O)c1ccc(F)cc1 | 8.55%
CCOC(=O)c1c(NC(=O)CSc2nnc(C)c(=O)[nH]2)sc2c1CCC2 | 131% (active)
COc1ccc(/C(O)=C2/C(=O)C(=O)N(CCCN(C)C)C2c2ccccc2)cc1OC (stereo not drawn) | 14.8%
C[C@H]1CN([C@@H](C)CO)C(=O)c2cccc(NC(=O)Nc3ccc(C(F)(F)F)cc3)c2O[C@H]1CN(C)C(=O)NC1CCCCC1 | -25.5%
O=C(Nc1ccccc1[N+](=O)[O-])C1C(c2ccccc2)=C1c1ccccc1 | 2.4%
O=C(OCCOc1ccccc1F)c1cc(S(=O)(=O)N2CCOCC2)ccc1F | 12.7%
O=C(CSc1ncn[nH]1)N/N=C/c1ccc(F)cc1 | 2.49%
C[C@H](CO)N1C[C@H](C)[C@H](CN(C)C(=O)Nc2cccc3ccccc23)OCCCC[C@H](C)Oc2ccc(NC(=O)Nc3ccc4c(c3)OCO4)cc2C1=O | 90.3% (active)
O=C(C[C@@H]1C[C@H]2c3cc(NC(=O)Nc4ccccc4F)ccc3O[C@H]2[C@@H](CO)O1)NCc1ccncc1 | 2.48%
NC(=O)c1ncc(C(F)(F)F)cc1Oc1ccc(F)cc1 | 162% (active)
COCCn1c(CN2CCC(Cc3ccccc3)CC2)nc2c1c(=O)n(C)c(=O)n2C | 70.9% (active)
O=C(NCC[C@H]1CC[C@@H](NC(=O)C2CCCCC2)[C@@H](CO)O1)c1ccc(F)cc1 | 10.2%
Fc1ccccc1COc1cccc2cccnc12 | 8.73%
CCc1ccc(N2CC(C(=O)NC3=NCCS3)CC2=O)cc1 (stereo not drawn) | 109% (active)
C/C=C/c1ccc([C@@H]2[C@@H](CO)N(C(=O)CC)[C@H]2CN(C)C(=O)C2CC2)cc1 | 7.07%
COc1cccc(C(=O)Nc2ccc3c(c2)C(=O)N(C)[C@@H]2CC[C@@H](CC(=O)NCCCN4CCOCC4)O[C@@H]2CO3)c1 | 8.62%
O=C(NCc1ccco1)C1CCCN(S(=O)(=O)c2cnc[nH]2)C1 (stereo not drawn) | -4.96%
CC(=O)N1[C@@H](CO)[C@H](c2ccccc2)[C@@H]1CN(C(=O)c1ccccc1)C(C)C | 3.57%
C[C@@H]1CCCCO[C@@H](CN(C)S(C)(=O)=O)[C@H](C)CN([C@@H](C)CO)C(=O)c2cc(NS(=O)(=O)c3ccc(F)cc3)ccc2O1 | 132% (active)
O=S(=O)(c1ccccc1)N(CC(O)CN1CCCCC1)c1ccccc1 (stereo not drawn) | 152% (active)

SMILES | rescue of ATP level
COc1ccc(S(=O)(=O)N/N=C\c2ccc(OC)c(COc3ccc(C)cc3[N+](=O)[O-])c2)cc1 | 99.4% (active)
CCC(=O)Nc1ccc(C(=O)NNC(=O)c2ccc(Cl)cc2)cc1 | -2.53%
Nc1ccc(C(=O)OCC(=O)NC2CCCc3ccccc32)cc1[N+](=O)[O-] (stereo not drawn) | 150% (active)
Nc1ccc(C(=O)OCC(=O)NC2CCS(=O)(=O)C2)cc1[N+](=O)[O-] (stereo not drawn) | -3.1%
COc1ccccc1CNC(=O)C[C@@H]1CC[C@H](NC(=O)CN(C)C)[C@@H](CO)O1 | 2.77%
CO[C@@H]1CN(C)C(=O)c2cc(NS(=O)(=O)CC(F)(F)F)ccc2OC[C@@H](C)N(Cc2ccccn2)C[C@H]1C | -12.7%
COc1cccc(C(=O)Nc2ccc3c(c2)C(=O)N(C)[C@@H]2CC[C@H](CC(=O)NCC4CC4)O[C@@H]2CO3)c1 | 4.48%
CCC(=O)Nc1ccc2nn(-c3ccc(F)cc3)nc2c1 | -5.86%
CCn1c(SCCC(C)C)nnc1-c1c[nH]c2ccccc12 | -7.75%
Cc1nc(-c2ccc(F)cc2)c(CC(=O)N2CCN(S(=O)(=O)c3ccc(F)cc3)CC2)s1 | -5.66%
O=C(c1cccnc1)N1CC[C@@H]2[C@@H](CO)Nc3ccc(-c4ccccc4)cc3[C@@H]21 | 2.73%
CO[C@@H]1CN(C)C(=O)c2cc(NC(=O)c3cccc(F)c3)ccc2OC[C@H](C)N(C)C[C@@H]1C | 6.21%
O=C(CN1CCOCC1)N[C@@H]1CC[C@H](CCNS(=O)(=O)c2ccccc2F)O[C@H]1CO | 14.2%
O=C(Nc1cccc(Cl)c1)N[C@H]1CC[C@H](CCNC(=O)C2CCOCC2)O[C@H]1CO | -25.3%
O=C(c1ccco1)N(Cc1nc2ccccc2c(=O)[nH]1)C1CCCC1 | 69.1% (active)
CN(C)Cc1cn(CC[C@H]2CC[C@H](NS(=O)(=O)c3ccccc3)[C@@H](CO)O2)nn1 | -2.83%
CCNC(=O)[C@H]1[C@H](CO)[C@H]2Cn3c(ccc(-c4ccc(OC)cc4)c3=O)[C@H]2N1Cc1ccccc1 | -6.11%
COCC(=O)Nc1ccc2c(c1)OC[C@H](C)NC[C@@H](C)[C@H](OC)CN(C)C2=O | 7.72%
CCCNC(=O)Nc1ccc2c(c1)OC[C@@H](C)N(C(=O)c1ccccc1F)C[C@H](C)[C@@H](OC)CN(C)C2=O | -10.8%
COCC(=O)Nc1ccc2c(c1)[C@@H]1C[C@H](CC(=O)NCc3ccc(-c4ccccc4)cc3)O[C@H](CO)[C@@H]1O2 | -0.998%
CCCOc1ccc(Cn2c(O)cc(=O)[nH]c2=O)cc1 | 2.27%

SMILES | rescue of ATP level
CCOC(=O)c1c(NC(=O)CSc2cn(CC)c3ccccc23)sc2c1CCC2 | 15.7%
COc1ccccc1CNC(=O)COC(=O)c1sc(C)nc1C | -4.29%
C[C@@H]1CN([C@@H](C)CO)C(=O)c2cc(C#CCN(C)C)cnc2O[C@H]1CN(C)S(=O)(=O)c1cn(C)cn1 | -11.7%
Cc1ccc2nc(Nc3ccccc3O)nc(-c3ccccc3)c2c1 | 134% (active)
CC(=O)N1CCN(c2ccccc2NC(=S)NC(=O)c2cc3ccccc3o2)CC1 | 12.9%
COc1ccccc1N1CCN(C(=O)CSc2nnc(-c3ccoc3C)o2)CC1 | 2.45%
CO[C@@H]1CN(C)C(=O)c2cc(NC(C)=O)ccc2OC[C@H](C)N(Cc2ccccc2F)C[C@@H]1C | -2.5%
C[C@H]1CN([C@@H](C)CO)S(=O)(=O)c2ccc(C#CC3CCCC3)cc2O[C@@H]1CN(C)C(=O)c1cccc(F)c1 | -41%
COc1ccc(C#Cc2cnc3c(c2)C(=O)N([C@H](C)CO)C[C@@H](C)[C@H](CN(C)C(=O)Nc2cccc(OC)c2)O3)cc1 | 114% (active)
CCCNC(=O)N1C[C@H]2[C@@H](c3ccccc31)[C@H](CO)N2C(=O)NC(C)C | -5.25%
CC1(C)Cc2cccc(OCC(=O)NCc3ccccc3)c2O1 | 1.33%
COc1ccc(NC(=O)Nc2ccc3c(c2)C(=O)N([C@@H](C)CO)C[C@H](C)[C@H](CN(C)C(=O)Nc2ccccc2)OCCCC[C@@H](C)O3)cc1 | 0.523%
Cc1cccc(-c2ccc([C@@H]3[C@H](CO)N4CCCCN(C(=O)c5ccc6c(c5)OCO6)C[C@@H]34)cc2)c1 | -11.7%
Cc1ccc(S(=O)(=O)Nc2ccc3c(c2)CC(=O)N([C@@H](C)CO)C[C@H](C)[C@H](CN(C)Cc2ccccc2)O3)cc1 | 21.7%
CCCNC(=O)Nc1ccc2c(c1)C(=O)N(C)C[C@@H](OC)[C@@H](C)CN(C)[C@@H](C)CO2 | 0.886%
COc1ccc(NC(=O)N(C)C[C@@H]2Oc3c(NC(=O)Nc4cccc5ccccc45)cccc3C(=O)N([C@@H](C)CO)C[C@H]2C)cc1 | 15.2%
C[C@@H]1CN([C@H](C)CO)C(=O)c2cc(-c3ccc(C(=O)N(C)C)cc3)cnc2O[C@H]1CN(C)C(=O)C1CC1 | 5.72%
CO[C@@H]1CN(C)C(=O)c2cc(NS(=O)(=O)c3ccc(C)cc3)ccc2OC[C@H](C)N(Cc2nccs2)C[C@@H]1C | 1.93%
C[C@H](CO)N1C[C@H](C)[C@H](CN(C)Cc2ccc(C(F)(F)F)cc2)Oc2ccc(NC(=O)CCCCCC(=O)Nc3ccccc3N)cc2CC1=O | 183% (active)
COc1ccccc1C(=O)NC(=S)Nc1ccccc1N1CCCCC1 | 0.351%
N#Cc1ccc(Oc2ccc(C(F)(F)F)cc2NC(=O)c2ccc(F)cc2)cc1 | -5.87%
